The nature of experiment [1]: Primary qHTS for inhibitors of SARS-S pseudo-typed particle cell entry (AID 1479145). Further: nearly all actives have a fitted effect of over 45% in size. On activity change, negative = inhibition: on the % scale 0 is the no-effect control and ±100 the full control effect. As to conditions: outcome: dose series up to 57.1 µM unless noted.
The nature of experiment [2]: Primary qHTS for Huh7 cytotoxicity: counterscreen for inhibitors of MERS-S pseudotyped particle cell entry (AID 1479147). On activity change, negative = cytotoxicity: on the % scale 0 is the no-effect control and ±100 the full control effect. As to conditions: outcome: dose series up to 57.1 µM unless noted.
A short description of experiment [3]: Primary qHTS for inhibitors of MERS-S pseudo-typed particle cell entry (AID 1479149). Further: nearly all actives have a fitted effect of over 60% in size. On activity change, negative = inhibition: on the % scale 0 is the no-effect control and ±100 the full control effect. As to conditions: outcome: dose series up to 57.1 µM unless noted.
Experiment [4] is described as follows: Primary qHTS for Vero E6 cytotoxicity: counterscreen for inhibitors of SARS-S pseudo-typed particle cell entry (AID 1479150). The settings on record: outcome: dose series up to 57.1 µM unless noted.
A short description of experiment [5]: Cytotoxicity counterscreen for inhibitors of SARS-CoV-2 cell entry (AID 1645845). Further: nearly all actives have a fitted effect of over 50% in size. As to conditions: outcome: dose series up to 57.1 µM unless noted. In outline:
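Counterscreen run in the same HEK293-ACE2 line as the pseudotyped-particle entry assay, without particles. Viability after 48 h at 37 C was read as ATP luminescence, scaled between cell-containing and cell-free wells.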

Experiment [6] addresses Phospholipid hydroperoxide glutathione peroxidase GPX4 (Homo sapiens) (UniProt P36969). The experiment can be described thus: Primary qHTS Assay for Inhibitors of Recombinant Selenoprotein Glutathione Peroxidase 4 (GPX4) (AID 1845192; active means well fitted curve in the direction sought with a large enough effect; an effect the other way counts as inactive or inconclusive; further: nearly all actives have a fitted effect of over 65% in size). The method in brief: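 Steps: GPX4 plus compound, 30 min RT; add GR/GSH/NADPH master mix; start with cumene hydroperoxide; read 340/450 nm fluorescence at 0 and 15 min. Finals were 200 nM GPX4, 1 mM GSH, 0.5 mM CHP, 0.5 mM NADPH, 100 nM GR.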

Experiment [7] in a line: qHTS profiling of the MIPE4 collection as inhibitors of Plasmodium falciparum (3D7) proliferation (AID 743344; call rule not given here;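 further: scaled between DMSO vehicle wells and 0.29 µM artemisinin as full inhibition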). The settings on record: P. falciparum 3D7 in erythrocytes, SYBR Green DNA fluorescence, 72 h; at 28.5 µM (top of the series). The method in brief: (§1)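 Parasite DNA was quantified by SYBR Green I fluorescence (ex 485, em 535 nm) after overnight lysis in saponin/Triton buffer at room temperature. Cultures at 0.3% parasitemia and 2.5% hematocrit were first exposed to compound for 72 h at 37 C; signals were normalised to artemisinin (0.29 uM) and vehicle wells.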

A short description of experiment [8]: qHTS profiling of the MIPE4 collection as inhibitors of Plasmodium falciparum (DD2) proliferation (AID 743345; call rule not given here). As to conditions: P. falciparum Dd2 in erythrocytes, SYBR Green DNA, 72 h; at 28.5 µM (top of the series). In outline:
as §1

Experiment [9] in a line: qHTS profiling of the MIPE4 collection as inhibitors of Plasmodium falciparum (DD2) proliferation (Rep 2) (AID 743346; call rule not given here). As to conditions: P. falciparum Dd2 in erythrocytes, SYBR Green DNA, 72 h; at 28.5 µM (top of the series). In outline: as §1
The target in experiment [10] is Peroxisome proliferator-activated receptor delta (Homo sapiens) (UniProt Q03181). The experiment is described as follows: qHTS assay for small molecule agonists of peroxisome proliferator-activated receptor delta signaling (AID 588534).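 Further: 0% = DMSO basal wells and 100% = positive control agonist at 10 µM.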 The method in brief: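 EC50 and efficacy values derive from Hill fits of a concentration series in a beta-lactamase reporter cell assay. Exposure is 18 hrs at 37 C, with CCF4 fluorescence as the readout.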
Peroxisome proliferator-activated receptor delta (Homo sapiens), sequence (Q03181 whole entry, looked up): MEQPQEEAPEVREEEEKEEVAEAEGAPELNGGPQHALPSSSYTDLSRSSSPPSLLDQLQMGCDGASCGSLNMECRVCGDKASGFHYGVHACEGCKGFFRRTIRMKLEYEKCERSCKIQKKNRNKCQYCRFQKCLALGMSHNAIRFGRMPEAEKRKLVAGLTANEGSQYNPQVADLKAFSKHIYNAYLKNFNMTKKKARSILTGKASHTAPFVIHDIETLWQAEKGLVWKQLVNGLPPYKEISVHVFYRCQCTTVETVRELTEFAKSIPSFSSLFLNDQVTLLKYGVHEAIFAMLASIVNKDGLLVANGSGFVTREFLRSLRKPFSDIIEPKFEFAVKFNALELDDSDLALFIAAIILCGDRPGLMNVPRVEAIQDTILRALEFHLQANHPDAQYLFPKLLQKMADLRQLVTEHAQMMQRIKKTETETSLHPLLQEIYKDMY

A short description of experiment [11]: Primary qHTS to identify inhibitors of SARS-CoV-2 cell entry (AID 1645846). Further: nearly all actives have a fitted effect of over 45% in size. The settings on record: SARS-CoV-2 pseudovirus cell entry assay, luminescence; activity change, negative = inhibition: at 57.1 µM (top of the series) unless noted. In outline: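 Using luciferase-reporting pseudoviruses carrying Wuhan-Hu-1 spike, the screen tracks entry into stably ACE2-expressing cells over 48 hr. Activity is expressed relative to spike particles versus particles lacking any fusion protein.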

Experiment [12] is described as follows: KB-8-5-11 P-gp reporter qHTS against the NCATS DSHEA and TCM libraries (AID 1919977; active means well fitted curve in the direction sought with a large enough effect; an effect the other way counts as inactive or inconclusive; further: 0% is about no effect). In outline:
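Viability of drug-resistant KB-8-5-11 cells is measured by CellTiter-Glo luminescence following roughly 72 h treatment at 37C. Substances were titrated, with bortezomib as intraplate control.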

The nature of experiment [13]: qHTS profiling for inhibitors of Plasmodium falciparum (3D7) proliferation (AID 743322; call rule not given here;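 further: infected erythrocytes exposed to compound for 72 h before lysis; 100% = DMSO vehicle wells and 0% = 0.29 µM artemisinin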). The settings on record: P. falciparum 3D7 proliferation; at 28.7 µM (top of the series). In outline: as §1
Experiment [14] can be described thus: qHTS profiling for inhibitors of Plasmodium falciparum (DD2) proliferation (AID 743323; call rule not given here). The settings on record: lower = more inhibition; at 28.7 µM (top of the series). The method in brief:
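Parasite proliferation measured via DNA-dye fluorescence, as uninfected erythrocytes lack DNA. Cultures at 0.3% parasitemia and 2.5% hematocrit incubated 72 h with compound; signal scaled between vehicle and 0.29 uM artemisinin wells.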

A short description of experiment [15]: qHTS profiling for inhibitors of Plasmodium falciparum (HB3) proliferation (AID 743324; active means well fitted curve in the direction sought with a large enough effect; an effect the other way counts as inactive or inconclusive;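 further: 100% = DMSO vehicle wells and 0% = artemisinin-treated control wells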). As to conditions: Plasmodium falciparum HB3 blood-stage proliferation; at 28.7 µM (top of the series). The method in brief:
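SYBR Green fluorescence (485 ex/535 em) of lysed cultures, incubated overnight at room temperature in the dark, quantifies parasite DNA. Infected erythrocytes at 0.3% parasitemia and 2.5% hematocrit were exposed 72 h; values normalized to DMSO and 0.29 uM artemisinin controls.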

Experiment [16] concerns the target Alpha-galactosidase (Coffea arabica) (UniProt Q42656). The experiment is described as follows: Counterscreen for Glucocerebrosidase Inhibitors: qHTS Assay for Coffee Bean alpha-Galactosidase at pH 4.5 (AID 957; active means well fitted curve in the direction sought with a large enough effect; an effect the other way counts as inactive or inconclusive;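 further: plate controls were enzyme alone for no effect and no enzyme for full effect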). The method in brief: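 Quantitative HTS of compounds (0.7 nM to 77 uM) against coffee bean alpha-galactosidase at pH 4.5, measuring 4-methylumbelliferone fluorescence released from 80 uM substrate.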

Experiment [17] has the same target. The experiment can be described thus: Counterscreen for Glucocerebrosidase Inhibitors: qHTS Assay for Coffee Bean alpha-Galactosidase at pH 5.9 (AID 998; active means well fitted curve in the direction sought with a large enough effect; an effect the other way counts as inactive or inconclusive;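 further: plate controls were uninhibited enzyme for no effect and no-enzyme basal signal for full effect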). The method in brief: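 Enzyme 2 nM + cpd (0.7 nM–77 uM titration) + 4-MU-alpha-Gal 80 uM, pH 5.9 citrate/Tween-20, RT 20 min, NaOH/glycine stop pH 10, fluor 365/440. Normalized to no-enzyme and full-activity controls; Hill-fit AC50.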

Experiment [18] is described as follows: Validation screen for inhibitors of Lassa infection (AID 463096). Further: on the % scale 0 is the no-effect control and ±100 the full control effect.
Experiment [19] deals with Glucocorticoid receptor (Homo sapiens) (UniProt P04150). The experiment is described as follows: qHTS assay for small molecule agonists of glucocorticoid receptor signaling (AID 588532; active means well fitted curve in the direction sought with a large enough effect in the signal ratio, with a control signal flat; the % refers to the signal ratio;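 further: 100% = dexamethasone at 0.1 µM and 0% = DMSO only wells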). As to conditions: HeLa MMTV-bla, beta-lactamase ratio, agonist, 18 h; stronger effect = higher value; percent of dexamethasone control, DMSO zero. In outline:
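HeLa GRE-bla reporter cells; 18 h compound exposure at 37 C; 2 h CCF4 loading at room temperature; fluorescence at 460 and 530 nm; EC50 by Hill equation.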

Experiment [20] deals with Vitamin D3 receptor (Homo sapiens) (UniProt P11473). The experiment is described as follows: qHTS assay for small molecule agonists of vitamin D receptor signaling (AID 588543).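 Further: 0% = DMSO basal and 100% = reference agonist control.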 In outline:
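Measured: β-lactamase reporter activity (CCF4, 405 nm excitation, 460/530 nm emission) in HEK293T VDR-UAS-bla cells after 16 h compound exposure at 37 °C. Normalization against 50 nM 1α,25-dihydroxyvitamin D3 and DMSO; Hill-fit EC50.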

Experiment [21] can be described thus: qHTS assay for small molecule agonists of retinoid X receptor alpha signaling (AID 588544).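 On activation: 0% = DMSO basal wells and 100% = reference agonist.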 As to conditions: HEK293T RXRa-UAS-bla, beta-lactamase reporter, 18 h; 530 nm emission.
The target in experiment [22] is Retinoic acid receptor RXR-alpha (Homo sapiens) (UniProt P19793). The experiment is described as above.
Retinoic acid receptor RXR-alpha (Homo sapiens), sequence (P19793 whole entry, looked up): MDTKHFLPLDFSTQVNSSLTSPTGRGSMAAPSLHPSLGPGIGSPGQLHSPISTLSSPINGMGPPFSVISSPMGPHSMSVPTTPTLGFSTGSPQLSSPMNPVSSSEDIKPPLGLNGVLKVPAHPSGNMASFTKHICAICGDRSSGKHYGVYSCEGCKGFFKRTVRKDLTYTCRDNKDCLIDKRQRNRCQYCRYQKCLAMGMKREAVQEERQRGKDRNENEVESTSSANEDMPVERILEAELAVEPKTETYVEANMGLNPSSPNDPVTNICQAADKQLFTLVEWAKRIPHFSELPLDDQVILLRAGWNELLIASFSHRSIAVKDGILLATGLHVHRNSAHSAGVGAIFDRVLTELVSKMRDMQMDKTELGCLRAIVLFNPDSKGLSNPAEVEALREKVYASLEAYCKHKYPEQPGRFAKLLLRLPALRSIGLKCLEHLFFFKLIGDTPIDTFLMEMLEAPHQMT
Experiment [23] addresses Thyroid hormone receptor beta (Homo sapiens) (UniProt P10828). The experiment can be described thus: qHTS assay for small molecule agonists of thyroid hormone receptor beta signaling (AID 588545). In outline:
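Agonist activity was read as beta-lactamase CCF4 fluorescence (405 ex, 460/530 em), scaled between DMSO (0%) and 10 nM T3 (100%), then Hill-fitted for EC50 and efficacy. HEK 293 TR-UAS-bla cells in 2% charcoal/dextran FBS medium were exposed 18 h at 37 C.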

For experiment [24], the target named is Luciferin 4-monooxygenase (Photinus pyralis) (UniProt P08659). The experiment is described as follows: Biochemical firefly luciferase enzyme assay for NPC (AID 624030; active means well fitted curve in the direction sought with a large enough effect; an effect the other way counts as inactive or inconclusive;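 further: purified P. pyralis luciferase at 10 nM with luciferin and ATP substrate; 0% = DMSO and -100% = full luciferase inhibition by PTC124 control; nearly all actives have a fitted effect of over 70% in size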). The method in brief:
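Purified P. pyralis luciferase at 10 nM in 50 mM Tris Acetate (final), luminescence read within 5 minutes of enzyme addition to compounds. Activity normalised to PTC124 versus DMSO; concentration-response curves classed by r2, magnitude and activity.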

Experiment [25] in a line: qHTS assay for small molecule agonists of the antioxidant response element (ARE) signaling pathway (AID 651741; active means well fitted activation curve with a large enough effect in the signal ratio; the % refers to the signal ratio; further: % of control where 0% means no effect). The method in brief: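 HepG2 ARE-bla reporter cells, 2,000/well; 5 h settle at 37 C/5% CO2; compound pin transfer (23 nL, DMSO); 16 h at 37 C; LiveBLAzer B/G FRET substrate, 2 h RT; fluorescence intensity read.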
Experiment [26] has as its target Cytochrome P450 2D6 (Homo sapiens) (UniProt P10635). The experiment is described as follows: Cytochrome P450 family 2 subfamily D member 6 (CYP2D6) small molecule antagonists: luciferase biochemical (cell-free) qHTS assay (AID 1645840; active means well fitted curve in the direction sought with a large enough effect in the repeat runs; an effect the other way counts as inactive or inconclusive; further: potency means the concentration at half of the fitted maximal effect; nearly all actives have a fitted effect of over 55% in size). The method in brief:
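P450-Glo CYP2D6 system: proluciferin substrate converted by enzyme to luciferin, read by luminescence proportional to activity. Enzyme-substrate mix with compound 10 min at room temperature, then NADPH regeneration 1 h before detection reagent.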

The target in experiment [27] is Cytochrome P450 2C9 (Homo sapiens) (UniProt P11712). The experiment can be described thus: Cytochrome P450 family 2 subfamily C member 9 (CYP2C9) small molecule antagonists: luciferase biochemical (cell-free) qHTS assay (AID 1645842; active means well fitted curve in the direction sought with a large enough effect in the repeat runs; an effect the other way counts as inactive or inconclusive; further: potency means the concentration at half of the fitted maximal effect; nearly all actives have a fitted effect of over 55% in size). In outline:
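P450-Glo CYP2C9 system: proluciferin substrate with enzyme in mix containing 0.4% BSA, 10 min at room temperature, then NADPH regeneration solution added and incubated 1 h at 37C. Detection reagent stopped reaction; luminescence read after 20 min as RLU.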

Values joined by “and” are separate entries in the source; they are usually repeats but may differ in a detail not shown here. Equal values may be shown once. Records with an inconclusive call do not appear. Active and inactive are the calls of the source. Unless noted, the call rests on the fitted dose curve.

Glucocorticoid receptor (Homo sapiens), sequence (P04150 whole entry, looked up): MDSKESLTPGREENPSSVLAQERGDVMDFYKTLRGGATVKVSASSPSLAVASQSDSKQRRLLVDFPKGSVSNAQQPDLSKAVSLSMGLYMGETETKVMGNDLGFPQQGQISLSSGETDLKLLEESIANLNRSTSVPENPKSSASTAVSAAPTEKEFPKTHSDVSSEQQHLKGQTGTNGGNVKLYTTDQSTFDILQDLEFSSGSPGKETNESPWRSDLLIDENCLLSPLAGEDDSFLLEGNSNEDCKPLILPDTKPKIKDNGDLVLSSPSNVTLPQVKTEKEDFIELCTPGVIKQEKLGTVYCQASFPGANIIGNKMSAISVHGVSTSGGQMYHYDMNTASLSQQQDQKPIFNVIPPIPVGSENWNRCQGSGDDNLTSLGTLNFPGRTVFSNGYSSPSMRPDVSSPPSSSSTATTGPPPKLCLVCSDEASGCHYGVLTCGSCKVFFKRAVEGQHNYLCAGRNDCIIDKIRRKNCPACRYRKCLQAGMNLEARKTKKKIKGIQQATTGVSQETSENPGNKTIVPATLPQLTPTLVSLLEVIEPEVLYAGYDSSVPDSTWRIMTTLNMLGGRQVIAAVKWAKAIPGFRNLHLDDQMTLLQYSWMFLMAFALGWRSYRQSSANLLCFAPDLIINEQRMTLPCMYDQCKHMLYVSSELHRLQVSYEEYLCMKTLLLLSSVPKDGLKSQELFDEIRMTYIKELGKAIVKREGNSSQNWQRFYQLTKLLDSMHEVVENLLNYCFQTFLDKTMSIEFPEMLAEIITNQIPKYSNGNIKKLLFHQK
Vitamin D3 receptor (Homo sapiens), sequence (P11473 whole entry, looked up): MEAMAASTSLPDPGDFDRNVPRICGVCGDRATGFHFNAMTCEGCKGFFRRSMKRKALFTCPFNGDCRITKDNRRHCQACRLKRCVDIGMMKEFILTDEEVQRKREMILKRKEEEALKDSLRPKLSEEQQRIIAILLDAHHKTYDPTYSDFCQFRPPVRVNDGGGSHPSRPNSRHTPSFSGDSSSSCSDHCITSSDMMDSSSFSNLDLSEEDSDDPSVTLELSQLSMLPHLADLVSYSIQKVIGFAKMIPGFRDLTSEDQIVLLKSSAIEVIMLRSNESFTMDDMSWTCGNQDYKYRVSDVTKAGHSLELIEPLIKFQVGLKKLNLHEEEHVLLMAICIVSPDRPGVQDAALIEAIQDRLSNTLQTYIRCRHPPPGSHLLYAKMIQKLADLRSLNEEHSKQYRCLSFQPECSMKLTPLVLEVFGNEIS
Alpha-galactosidase (Coffea arabica), sequence (Q42656 whole entry, looked up): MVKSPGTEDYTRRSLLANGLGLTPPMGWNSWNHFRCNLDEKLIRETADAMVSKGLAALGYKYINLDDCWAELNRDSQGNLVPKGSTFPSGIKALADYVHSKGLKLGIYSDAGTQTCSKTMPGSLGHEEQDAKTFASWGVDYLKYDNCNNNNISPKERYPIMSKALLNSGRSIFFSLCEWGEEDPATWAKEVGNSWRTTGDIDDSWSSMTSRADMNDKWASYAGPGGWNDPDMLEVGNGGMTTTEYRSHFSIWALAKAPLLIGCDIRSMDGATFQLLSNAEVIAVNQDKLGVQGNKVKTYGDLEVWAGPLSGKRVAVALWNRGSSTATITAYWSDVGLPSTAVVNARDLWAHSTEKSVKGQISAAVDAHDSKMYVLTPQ
Phospholipid hydroperoxide glutathione peroxidase GPX4 (Homo sapiens), sequence (P36969 whole entry, looked up): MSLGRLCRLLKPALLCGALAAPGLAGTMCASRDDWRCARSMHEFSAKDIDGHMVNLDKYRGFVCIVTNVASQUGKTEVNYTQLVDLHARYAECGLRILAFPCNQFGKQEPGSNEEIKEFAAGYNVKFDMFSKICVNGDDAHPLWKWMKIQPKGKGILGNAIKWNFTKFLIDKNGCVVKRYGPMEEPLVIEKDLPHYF
Thyroid hormone receptor beta (Homo sapiens), sequence (P10828 whole entry, looked up): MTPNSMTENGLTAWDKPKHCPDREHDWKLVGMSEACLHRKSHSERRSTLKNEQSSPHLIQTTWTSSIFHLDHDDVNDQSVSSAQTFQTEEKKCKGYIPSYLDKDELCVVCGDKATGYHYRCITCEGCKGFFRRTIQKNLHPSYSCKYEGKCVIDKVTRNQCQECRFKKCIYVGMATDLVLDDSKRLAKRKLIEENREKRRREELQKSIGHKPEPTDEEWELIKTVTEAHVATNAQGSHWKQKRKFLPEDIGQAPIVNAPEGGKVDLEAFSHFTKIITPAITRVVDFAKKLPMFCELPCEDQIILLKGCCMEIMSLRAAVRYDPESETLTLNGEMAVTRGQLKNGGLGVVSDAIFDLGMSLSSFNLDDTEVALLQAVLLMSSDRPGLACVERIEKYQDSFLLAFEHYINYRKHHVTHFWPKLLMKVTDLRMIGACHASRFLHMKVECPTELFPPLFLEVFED
Cytochrome P450 2D6 (Homo sapiens), sequence (P10635 whole entry, looked up): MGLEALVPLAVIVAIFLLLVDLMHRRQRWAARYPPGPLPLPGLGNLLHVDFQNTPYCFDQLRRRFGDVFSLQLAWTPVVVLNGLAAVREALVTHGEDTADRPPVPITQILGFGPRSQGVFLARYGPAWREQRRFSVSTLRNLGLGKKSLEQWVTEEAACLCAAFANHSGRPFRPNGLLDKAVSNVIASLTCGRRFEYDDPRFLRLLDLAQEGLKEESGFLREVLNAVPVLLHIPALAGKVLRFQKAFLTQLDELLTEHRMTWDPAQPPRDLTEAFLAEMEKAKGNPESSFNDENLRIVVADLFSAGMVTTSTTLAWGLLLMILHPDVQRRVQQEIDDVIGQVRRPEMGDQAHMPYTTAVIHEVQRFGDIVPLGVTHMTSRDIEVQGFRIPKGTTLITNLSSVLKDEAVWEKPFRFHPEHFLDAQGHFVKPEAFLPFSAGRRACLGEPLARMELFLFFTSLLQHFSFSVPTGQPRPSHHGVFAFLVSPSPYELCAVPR
Luciferin 4-monooxygenase (Photinus pyralis), sequence (P08659 whole entry, looked up): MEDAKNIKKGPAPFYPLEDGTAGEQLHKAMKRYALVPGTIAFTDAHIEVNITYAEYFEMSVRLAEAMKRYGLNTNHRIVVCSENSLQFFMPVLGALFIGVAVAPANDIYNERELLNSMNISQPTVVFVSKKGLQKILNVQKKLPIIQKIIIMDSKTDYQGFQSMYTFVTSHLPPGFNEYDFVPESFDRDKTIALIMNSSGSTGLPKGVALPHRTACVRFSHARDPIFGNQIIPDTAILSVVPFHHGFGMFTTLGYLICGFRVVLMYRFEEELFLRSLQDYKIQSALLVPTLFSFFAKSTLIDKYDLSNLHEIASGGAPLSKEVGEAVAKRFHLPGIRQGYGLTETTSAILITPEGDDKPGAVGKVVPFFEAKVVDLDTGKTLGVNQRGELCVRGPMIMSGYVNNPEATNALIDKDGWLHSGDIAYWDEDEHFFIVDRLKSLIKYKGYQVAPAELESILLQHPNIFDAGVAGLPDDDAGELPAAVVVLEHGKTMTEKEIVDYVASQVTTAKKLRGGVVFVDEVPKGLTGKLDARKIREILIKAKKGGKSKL
Cytochrome P450 2C9 (Homo sapiens), sequence (P11712 whole entry, looked up): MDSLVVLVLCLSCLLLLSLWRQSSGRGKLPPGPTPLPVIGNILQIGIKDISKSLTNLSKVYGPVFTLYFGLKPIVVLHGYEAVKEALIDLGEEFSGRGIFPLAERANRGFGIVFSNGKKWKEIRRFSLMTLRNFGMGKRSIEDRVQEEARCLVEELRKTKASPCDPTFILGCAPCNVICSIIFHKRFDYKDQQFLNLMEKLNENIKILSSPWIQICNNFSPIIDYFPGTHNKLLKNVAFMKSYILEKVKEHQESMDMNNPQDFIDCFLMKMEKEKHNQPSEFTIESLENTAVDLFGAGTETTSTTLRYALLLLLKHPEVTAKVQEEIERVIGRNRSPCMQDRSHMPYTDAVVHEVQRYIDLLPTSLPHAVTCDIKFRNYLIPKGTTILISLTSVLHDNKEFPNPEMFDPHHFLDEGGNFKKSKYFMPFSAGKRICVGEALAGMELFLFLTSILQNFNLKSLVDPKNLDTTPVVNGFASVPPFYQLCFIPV

As to `CC(=O)[C@@]1(O)CC[C@H]2[C@@H]3CCC4=CC(=O)CC[C@@H]4[C@H]3CC[C@@]21C`, the Potency entry in [1], in experiment [2], in experiment [3], in experiment [4], in [5] and in experiment [6] was “inactive” throughout.
`CN[C@@H]1[C@H](O)[C@H](O[C@@H]2[C@H](O)[C@@H](O[C@H]3O[C@H]([C@@H](C)NC)CC[C@H]3N)[C@@H](N)C[C@H]2N)OC[C@]1(C)O` came in with a parasite growth, % of DMSO control in [7] of 81.2%. Moreover, the parasite growth remaining, % of DMSO control (lower = more inhibition) in experiment [8] was determined as 98.7%. The parasite growth, % of control (lower = inhibition) in [9] was found to be 196%. The outcome in experiment [1] and in experiment [3] was “inactive [at 11.4 µM]” throughout. Also, the activity change, negative = cytotoxicity in experiment [2] is -2.83% [at 11.4 µM] (inactive); in experiment [4] it was -14.2% [at 11.4 µM] (inactive); in experiment [5], -14.3% [at 11.3 µM] (inactive).
As to `C[N+]1([O-])[C@H]2CC(OC(=O)C(CO)c3ccccc3)C[C@H]1[C@H]1O[C@H]12` (stereo partly specified), the Potency result in experiment [1], in [2], in experiment [3], in [4], in experiment [5] and in experiment [6] was “inactive” each time.
As for `O=C(O)c1ccccc1C(c1ccc(O)cc1)c1ccc(O)cc1`, the molecule was classed as inactive in experiment [10]. In addition, the Potency entry in experiment [1], in experiment [2], in experiment [3], in experiment [4] and in [5] was “inactive” in each case. Besides, in experiment [11], the activity change, negative = inhibition was -24.4%.
With `CCCCC/C=C\C/C=C\C/C=C\CCCCC(=O)O`, the Potency result in [1], in experiment [2], in experiment [3], in experiment [4] and in experiment [5] was “inactive” throughout. Also, the activity change, negative = inhibition in experiment [11] is -13.4% [at 114 µM]; in experiment [12] it was 5.04% [at 3.26 µM] (inactive).
For the molecule `CC1(C)C2CCC1(C)C(O)C2` (stereo unspecified), the Potency entry in experiment [1], in [2], in [3], in [4], in experiment [5] and in [12] was “inactive” in each case.
`OB1OCc2cc(F)ccc21` showed a remaining parasite growth % (stronger effect = lower value) in [13] of 85.7%. This molecule came in with an activity, percent of control in experiment [14] of 91.5%. The molecule further showed a remaining proliferation (% of control), lower = more inhibition in experiment [15] of 40.3%. Further, the Potency result in experiment [1], in [2], in [3], in experiment [4] and in experiment [5] was “inactive” throughout. Besides, the activity change, negative = inhibition in experiment [11] is -25.6%.
For the molecule `CCC=CCC=CCC=CCCCCCCCC(=O)O`, the Potency entry in experiment [1], in [2], in experiment [3], in experiment [4] and in [11] was “inactive” throughout.
With `C[C@@](Cc1ccc(O)c(O)c1)(NN)C(=O)O`, the result in [16] and in experiment [17] was inactive. Also, the Potency result in experiment [18] was “inactive”.
As to `CC1(C)C(C=C(Cl)Cl)C1C(=O)OCc1cccc(Oc2ccccc2)c1` (stereo unspecified), the activation in experiment [19] was 2.68% (inactive) and -0.215% (inactive) and 2.06% (inactive). Further, the molecule was called inactive in [20] and in experiment [23]. In addition, in experiment [21], the max response is -7.32% and -8.4%. For the same molecule, the Potency entry in experiment [22], in experiment [24] and in experiment [25] was “inactive” each time.
On to `CC=CC1C(C(=O)OCc2c(F)c(F)c(COC)c(F)c2F)C1(C)C` (stereo unspecified), for which the Potency in experiment [26] was 6.74 µM (active); in experiment [27], 10.7 µM (active).

Values taken from PubChem BioAssay (NCATS).
